Reference: PubChem BioAssay
“And” between values parts separate entries of the source, which are not always exact repeats. Equal entries are not always repeated. The source made the active and inactive calls.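 How the source made its calls, unless noted: active means thallium flux through the channel raised or lowered by more than 3 SD from vehicle-only wells, actives on both sides; inactive means the rest.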

How the values were obtained:
[1] = test system: Hepatitis C virus NS3 helicase; test: HCV NS3 helicase inhibitors, primary screen, biochemical, fluorescence polarization, NIH Clinical Collection (AID 743270; call rule not given here); details: NS3 helicase binding to Cy5-dT15 DNA, stronger effect = higher value, concentration not given here
[2] = target: Single-stranded DNA-binding protein (Escherichia coli (strain K12)) (UniProt P0AGE0); test: E. coli SSB displacement from DNA, counter-screen for HCV NS3 helicase inhibitor project, biochemical, fluorescence polarization, NIH Clinical Collection (AID 743271; in the data active means inhibition above about 28%); details: stronger effect = higher value, concentration not given here
[3] = fluorescence interference in NS3h assay format, artefact control for HCV NS3 helicase inhibitor project, biochemical, NIH Clinical Collection (AID 743272; call rule not given here;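 further: HCV NS3 helicase with a Cy5 labelled single stranded DNA probe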); details: fluorescence interference counterscreen, stronger effect = lower value
[4] = stimulators of nuclear beta-catenin in C2C12, primary screen, imaging, WNT3A-conditioned medium, mouse C2C12, NPC library (AID 1117326; in the data active means nuclear beta-catenin stimulation mostly above about 4.2%, no sharp cut-off; inactive means mostly below about 10%); details: stronger effect = higher value
[5] = stimulators of insulin release from INS-1E, primary screen, cell-based, 5 mM glucose, NPC library (AID 1117329;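 active means compound raises insulin release from rat beta cells at 5 mM glucose, no numeric limit stated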); details: rat INS-1E insulin secretion, at 10 µM, stronger effect = higher value
[6] = growth inhibition of GSK3B-pretreated HCT116 cells – cell-based, CellTiter-Glo, 0.2 to 20 µM (AID 1117336;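 active means compounds lowering colon cancer cell viability after pretreatment blocking the GSK3B kinase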); details: HCT116 viability after GSK3B inhibitor, at 20 µM, stronger effect = higher value
[7] = inhibition of endothelial tube formation, primary screen, imaging, VEGF stimulated, CD31 staining, tube area, NPC library (AID 1117340;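 active means compound that reduces growth-factor-driven endothelial tube area in a mixed cell culture, no cutoff stated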); details: VEGF-stimulated ADSC/ECFC co-culture, at 10 µM, stronger effect = higher value
[8] = glucagon-like peptide 1 release enhancers, primary assay, NCI-H716 cell line, NPC library (AID 1117341;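 active means compound raises GLP1 secretion from the human gut endocrine cells, with no numeric limit stated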); details: NCI-H716 cells, at 10 µM, stronger effect = higher value
[9] = HCT116 colon cancer cell growth inhibition, primary screen, CellTiter-Glo luminescence, NPC library (AID 1117342;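 active means compounds that lower survival of HCT116 colon cancer cells in the luminescence readout, no numeric limit stated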); details: at 20 µM (top of the series)
[10] = CellTiter-Glo luminescent readout of SW480 viability loss, NPC library primary (AID 1117343;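 active means compounds that lower viability of the colon cancer cells in the luminescence readout, with no numeric limit stated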); details: CellTiter-Glo luminescence; at 20 µM (top of the series)
[11] = decreased DLD-1 cellular survival, CellTiter-Glo luminescent readout, NPC compound collection, primary HTS (AID 1117346;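 active means compounds that lower survival of DLD-1 colon cancer cells in the luminescence readout, no cutoff given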); details: DLD-1 viability, CellTiter-Glo luminescence; at 20 µM (top of the series)
[12] = target: 6-phosphogluconate dehydrogenase, decarboxylating (Homo sapiens) (UniProt P52209); test: 6PGD enzyme inhibitors, primary screen, biochemical, human, recombinant enzyme, NADPH absorbance (AID 1159550;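 active means at least 20% inhibition of 6-phosphogluconate dehydrogenase activity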); details: recombinant 6PGD, NADPH absorbance 341 nm; at 10 µM; stronger effect = higher value
6-phosphogluconate dehydrogenase, decarboxylating (Homo sapiens), sequence (P52209 whole entry, looked up): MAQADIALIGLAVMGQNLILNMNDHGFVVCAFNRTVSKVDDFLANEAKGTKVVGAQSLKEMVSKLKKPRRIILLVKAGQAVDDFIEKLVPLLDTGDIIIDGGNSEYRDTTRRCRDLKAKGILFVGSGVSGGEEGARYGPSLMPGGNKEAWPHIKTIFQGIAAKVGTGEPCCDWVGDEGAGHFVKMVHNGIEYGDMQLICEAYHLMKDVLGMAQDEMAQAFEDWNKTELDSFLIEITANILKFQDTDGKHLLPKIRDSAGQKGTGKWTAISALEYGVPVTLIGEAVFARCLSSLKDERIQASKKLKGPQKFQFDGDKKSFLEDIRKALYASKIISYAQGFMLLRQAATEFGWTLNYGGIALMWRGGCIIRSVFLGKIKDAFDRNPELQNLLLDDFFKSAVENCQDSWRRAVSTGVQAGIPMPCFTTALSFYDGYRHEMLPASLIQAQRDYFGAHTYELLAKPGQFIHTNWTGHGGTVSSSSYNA

[13] = differential killing of epithelial or mesenchymal cells, primary screen, imaging, PC-3E GFP, TEM4-18 mCherry, co-culture (AID 1345086;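 active means compounds killing one labelled cell type while sparing the other, by normalised counts and ratio limits, not self-fluorescent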;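 on all read-outs here: cells exposed to compound for 72 h before imaging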;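 on red/green cell ratio (normalised): normalised mesenchymal count divided by normalised epithelial count so high means epithelial killing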); details: imaging cell counts, at 1 µM; for red/green cell ratio (normalised): actives lie on both sides, counts scaled to control wells, 1 = unselective
[14] = sensitizers of A549 cells to miR-34 induction, primary screen, imaging, A549 dox-inducible miR-34, nuclei and caspase counts (AID 1347080;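 active means compounds whose cell count with miR-34 switched on is under 0.7 times the count with it off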); details: A549 miR-34 inducible, Hoechst nuclei count, 48 h
[15] = survival rescue of mitochondrial mutant cells in low glucose, primary screen, MELAS cybrids, Rieske KO mouse fibroblasts, CellTiter-Glo (AID 1508586;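 active means mean z-score across replicates of 1.96 or higher in either the MELAS or the Rieske mutant cell line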;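 further: z relative to plate mean and SD of compound and empty wells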)
[16] = target: NAD(+) hydrolase SARM1 (Homo sapiens) (UniProt Q6SZW1); test: SARM1 TIR NADase inhibitors, cell lysate, NAD-Glo luminescence (AID 1508614;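 active means compound whose remaining NAD level is above about 45 nM, limit read from the data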); details: SAM-TIR HEK293T lysate NADase, at 1 µM, stronger effect = higher value
NAD(+) hydrolase SARM1 (Homo sapiens), sequence (Q6SZW1 whole entry, looked up, the tested form may be a part): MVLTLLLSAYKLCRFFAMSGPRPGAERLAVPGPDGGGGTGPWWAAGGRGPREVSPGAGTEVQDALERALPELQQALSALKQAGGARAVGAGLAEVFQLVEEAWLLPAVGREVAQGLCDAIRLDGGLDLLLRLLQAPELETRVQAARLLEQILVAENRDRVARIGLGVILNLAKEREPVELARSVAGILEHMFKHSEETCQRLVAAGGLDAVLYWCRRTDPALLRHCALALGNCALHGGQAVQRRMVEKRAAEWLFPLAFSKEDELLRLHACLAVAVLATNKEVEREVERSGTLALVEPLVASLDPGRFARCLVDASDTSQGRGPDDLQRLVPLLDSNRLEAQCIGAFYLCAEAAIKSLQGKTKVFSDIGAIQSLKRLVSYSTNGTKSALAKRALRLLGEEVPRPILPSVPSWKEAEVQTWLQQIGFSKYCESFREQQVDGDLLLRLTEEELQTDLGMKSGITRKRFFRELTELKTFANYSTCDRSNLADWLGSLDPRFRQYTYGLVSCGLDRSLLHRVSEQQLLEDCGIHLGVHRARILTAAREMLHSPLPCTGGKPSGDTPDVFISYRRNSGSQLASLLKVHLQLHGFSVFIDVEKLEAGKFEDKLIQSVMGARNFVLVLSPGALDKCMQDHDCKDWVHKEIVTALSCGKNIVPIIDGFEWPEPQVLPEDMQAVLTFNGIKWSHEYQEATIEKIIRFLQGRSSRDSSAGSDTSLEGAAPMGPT

[17] = target: Mitogen-activated protein kinase 7 (Homo sapiens) (UniProt Q13164); test: ERK5 transactivation activators in reporter cells, primary screen, cell-based, HTS (AID 1508626;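 active means luciferase signal above three times the same-plate solvent-only control wells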;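 further: luciferase driven by Gal4-ERK5 fusion binding five Gal4 sites before minimal TATA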); details: HeLa Gal4-ERK5 transactivation, 18 h, at 5 µM, stronger effect = higher value
Mitogen-activated protein kinase 7 (Homo sapiens), sequence (Q13164 whole entry, looked up, the tested form may be a part): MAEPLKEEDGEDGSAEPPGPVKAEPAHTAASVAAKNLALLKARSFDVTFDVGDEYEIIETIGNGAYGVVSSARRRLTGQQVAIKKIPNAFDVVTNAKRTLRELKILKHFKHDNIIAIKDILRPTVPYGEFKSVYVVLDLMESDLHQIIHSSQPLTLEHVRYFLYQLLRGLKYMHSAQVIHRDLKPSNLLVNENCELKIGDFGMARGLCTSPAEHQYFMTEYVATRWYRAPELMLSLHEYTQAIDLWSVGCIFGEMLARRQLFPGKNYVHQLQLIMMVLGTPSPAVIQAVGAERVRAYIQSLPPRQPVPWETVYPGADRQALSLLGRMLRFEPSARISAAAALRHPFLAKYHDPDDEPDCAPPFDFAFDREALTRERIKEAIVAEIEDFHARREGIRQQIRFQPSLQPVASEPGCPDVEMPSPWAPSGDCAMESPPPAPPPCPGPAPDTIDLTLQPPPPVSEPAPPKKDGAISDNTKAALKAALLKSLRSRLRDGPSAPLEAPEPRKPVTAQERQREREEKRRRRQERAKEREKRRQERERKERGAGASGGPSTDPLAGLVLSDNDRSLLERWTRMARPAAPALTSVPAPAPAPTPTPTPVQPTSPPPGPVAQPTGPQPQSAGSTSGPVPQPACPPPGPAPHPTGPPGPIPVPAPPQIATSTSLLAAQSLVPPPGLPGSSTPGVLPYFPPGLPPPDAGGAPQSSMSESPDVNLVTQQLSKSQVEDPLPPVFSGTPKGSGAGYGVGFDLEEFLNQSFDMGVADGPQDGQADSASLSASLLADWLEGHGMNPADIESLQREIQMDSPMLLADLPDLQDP

F380Y = test: modulators of BK channel variants, profiling panel, selectivity assay, cell-based, U2OS BacMam, thallium flux, beta subunits (AID 1259406); details: at 30 µM;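 further: initial slope of Thallos dye fluorescence rise after thallium is added; log ratio against the mean of 0.3% DMSO vehicle wells on the same plate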
F380Y/beta2Delta = test: as above; details: at 30 µM
[18] = target: Calcium-activated potassium channel subunit alpha-1 (Homo sapiens) + Leucine-rich repeat-containing protein 26 (Homo sapiens) (UniProt Q12791+Q2I0M4); test: as above; details: F380Y/Slo1WT/gamma1, at 30 µM
Calcium-activated potassium channel subunit alpha-1 (Homo sapiens) + Leucine-rich repeat-containing protein 26 (Homo sapiens), sequence (Q2I0M4 whole entry, looked up, one chain of several): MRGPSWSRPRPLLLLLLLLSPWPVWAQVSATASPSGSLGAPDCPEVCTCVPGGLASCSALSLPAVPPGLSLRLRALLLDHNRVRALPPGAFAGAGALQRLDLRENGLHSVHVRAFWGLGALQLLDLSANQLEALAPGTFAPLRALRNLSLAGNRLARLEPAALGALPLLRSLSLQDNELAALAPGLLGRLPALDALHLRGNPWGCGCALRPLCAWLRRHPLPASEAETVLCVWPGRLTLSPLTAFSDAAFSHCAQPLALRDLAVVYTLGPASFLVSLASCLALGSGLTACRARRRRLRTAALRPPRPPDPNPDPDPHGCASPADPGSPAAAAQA

[19] = measured here: epithelial PC-3E GFP cell survival
[20] = measured here: mesenchymal TEM4-18 mCherry cell survival
[21] = measured here: total cells without miR-34 induction
[22] = MELAS cybrid survival, CellTiter-Glo 48 h, stronger effect = higher value
[23] = Rieske KO mouse fibroblast survival, CellTiter-Glo 72 h

C=C(CC)C(=O)c1ccc(OCC(=O)O)c(Cl)c1Cl
inactive: inhibition [1] -4.09% | inhibition [2] 2.57% | fluorescence ratio [3] 0.9 | nuclear beta-catenin stimulation ([4]; at 10 µM) 3% | insulin secretion stimulation [5] -2.5% | viability decrease [6] 24.9% | GLP1 secretion stimulation [8] 3.1% | inhibition of viability [9] -25.8% | viability decrease (inhibition) [11] 14.8% | inhibition [12] 9.98% | red/green cell ratio (normalised) [13] 0.98 | z-score [15, 22] 0.232 and -0.08 | remaining NAD [16] 10 nM | luciferase signal [17] 64 AU | log fold change Tl+ flux (F380Y) -0.0103 | log fold change Tl+ flux (F380Y/beta2Delta) -0.0325 | log fold change Tl+ flux [18] 0.0507
1.4%: nuclear beta-catenin stimulation ([4]; stimulation, at 2 µM)
0.9: normalised cell number [13, 20]
0.92: normalised cell number [13, 19]
10500 and 9830 and 12200: cell count [14, 21]
active: tube area decrease [7] 52.6% | viability decrease (inhibition) [10] 122%
-0.298 and 0.189: z-score [15, 23]

CSc1ccc2c(c1)N(CCC1CCCCN1C)c1ccccc1S2 (stereo unspecified)
0.0893 and 2.14: z-score [15, 23]
0.88: normalised cell number [13, 19]
active: viability decrease [6] 110% | tube area decrease [7] 103% | inhibition of viability [9] 112% | viability decrease (inhibition) [10] 133% | viability decrease (inhibition) [11] 101% | log fold change Tl+ flux (F380Y/beta2Delta) 0.193
-1.63 (inactive) and -1.09: z-score [15, 22]
0.96: normalised cell number [13, 20]
1.6%: nuclear beta-catenin stimulation ([4]; stimulation, at 2 µM)
inactive: inhibition [1] -5% | inhibition [2] 0.29% | fluorescence ratio [3] 0.85 | nuclear beta-catenin stimulation ([4]; at 10 µM) 22.9% | insulin secretion stimulation [5] 5.6% | GLP1 secretion stimulation [8] 12.4% | inhibition [12] -1.24% | red/green cell ratio (normalised) [13] 1.09 | remaining NAD [16] 10 nM | luciferase signal [17] 40 AU | log fold change Tl+ flux (F380Y) 0.0395 | log fold change Tl+ flux [18] 0.0351

CCCCNC(=O)NS(=O)(=O)c1ccc(C)cc1
1.15: normalised cell number [13, 20]
inactive: inhibition [1] -5.91% | inhibition [2] 1.05% | fluorescence ratio [3] 0.91 | nuclear beta-catenin stimulation ([4]; at 10 µM) 0.2% | insulin secretion stimulation [5] 3.85% | viability decrease [6] -5.6% | tube area decrease [7] 5.7% | GLP1 secretion stimulation [8] 6.7% | inhibition of viability [9] -6.5% | viability decrease (inhibition) [10] -6% | viability decrease (inhibition) [11] -5.4% | inhibition [12] -14.4% | red/green cell ratio (normalised) [13] 1.12 | z-score [15, 22] -0.283 and 0.394 and 0.614 | remaining NAD [16] 10 nM | luciferase signal [17] 36 AU | log fold change Tl+ flux (F380Y) -0.00894 | log fold change Tl+ flux (F380Y/beta2Delta) 0.0378 | log fold change Tl+ flux [18] -0.0258
-0.151 and -0.133 and 0.0575: z-score [15, 23]
3.2%: nuclear beta-catenin stimulation ([4]; stimulation, at 2 µM)
1.03: normalised cell number [13, 19]

CCN(CC)CCOC(=O)C1(C2CCCCC2)CCCCC1
inactive: inhibition [1] -3.18% | inhibition [2] 4.1% | fluorescence ratio [3] 0.95 | nuclear beta-catenin stimulation ([4]; at 10 µM) 2.1% | insulin secretion stimulation [5] 6.9% | viability decrease [6] -64.7% | tube area decrease [7] -0.9% | GLP1 secretion stimulation [8] 5.4% | inhibition of viability [9] 36.5% | viability decrease (inhibition) [11] 34.2% | inhibition [12] 11.5% | red/green cell ratio (normalised) [13] 1.32 | z-score [15, 22] 0.288 and 0.358 | remaining NAD [16] 10 nM | log fold change Tl+ flux (F380Y) 0.0289 | log fold change Tl+ flux (F380Y/beta2Delta) 0.0166 | log fold change Tl+ flux [18] -0.023
1.1%: nuclear beta-catenin stimulation ([4]; stimulation, at 2 µM)
1.25: normalised cell number [13, 19]
active: viability decrease (inhibition) [10] 84.8% | luciferase signal [17] 1050 AU
-0.235 and -0.17: z-score [15, 23]
1.66: normalised cell number [13, 20]

CCCNC(C)C(=O)Nc1ccccc1C (stereo unspecified)
1.32: normalised cell number [13, 20]
-0.309 and -0.0551 and 0.281: z-score [15, 23]
inactive: inhibition [1] -4.09% | inhibition [2] -0.48% | fluorescence ratio [3] 0.97 | nuclear beta-catenin stimulation ([4]; at 10 µM) 2.8% | insulin secretion stimulation [5] -0.2% | viability decrease [6] -19.3% | tube area decrease [7] -7.6% | GLP1 secretion stimulation [8] -2.8% | inhibition of viability [9] -6.47% | viability decrease (inhibition) [10] 14.5% | viability decrease (inhibition) [11] -13.2% | inhibition [12] 10.3% | red/green cell ratio (normalised) [13] 1.41 | z-score [15, 22] 0.649 and 0.0198 and 0.84 | remaining NAD [16] 10 nM | luciferase signal [17] 232 AU | log fold change Tl+ flux (F380Y) 0.0152 | log fold change Tl+ flux (F380Y/beta2Delta) 0.0464 | log fold change Tl+ flux [18] -0.0185
0.93: normalised cell number [13, 19]
0.2%: nuclear beta-catenin stimulation ([4]; stimulation, at 2 µM)

Cc1ccc(S(=O)(=O)NC(=O)NN2CCCCCC2)cc1
-0.174 and -0.295: z-score [15, 23]
1.13: normalised cell number [13, 20]
active: insulin secretion stimulation [5] 60.9%
inactive: inhibition [1] -2.27% | inhibition [2] -2.76% | fluorescence ratio [3] 1 | nuclear beta-catenin stimulation ([4]; at 10 µM) 0.5% | viability decrease [6] -7% | tube area decrease [7] -13.2% | GLP1 secretion stimulation [8] 1.4% | inhibition of viability [9] -14.9% | viability decrease (inhibition) [10] -1.7% | viability decrease (inhibition) [11] 4.8% | inhibition [12] 16.2% | red/green cell ratio (normalised) [13] 1.04 | z-score [15, 22] -0.943 and -0.476 | remaining NAD [16] 10 nM | luciferase signal [17] 144 AU | log fold change Tl+ flux (F380Y) -0.0421 | log fold change Tl+ flux (F380Y/beta2Delta) -0.0238 | log fold change Tl+ flux [18] 0.0367
1.09: normalised cell number [13, 19]
-0.9%: nuclear beta-catenin stimulation ([4]; stimulation, at 2 µM)

NCC(=O)CCC(=O)O
inactive: inhibition [1] -2.27% | inhibition [2] -0.48% | fluorescence ratio [3] 1.02 | nuclear beta-catenin stimulation ([4]; at 10 µM) 0.4% | insulin secretion stimulation [5] 1.9% | viability decrease [6] 26.6% | tube area decrease [7] -10.4% | GLP1 secretion stimulation [8] -1.4% | inhibition of viability [9] 18.9% | viability decrease (inhibition) [10] 19.8% | viability decrease (inhibition) [11] 1% | inhibition [12] -28.8% | red/green cell ratio (normalised) [13] 1.08 | fold change ([14]; stronger effect = lower value, cell number ratio, induced over uninduced) 0.951 and 0.95 and 0.866 | z-score [15, 22] -0.348 | remaining NAD [16] 10 nM | luciferase signal [17] 84 AU | log fold change Tl+ flux (F380Y) -0.035 | log fold change Tl+ flux (F380Y/beta2Delta) -0.0239 | log fold change Tl+ flux [18] 0.011
0.0439: z-score [15, 23]
1.4: normalised cell number [13, 20]
9310 and 7910 and 11200: cell count ([14]; measured here: total cells with miR-34 induction, stronger effect = lower value)
9780 and 8320 and 12900: cell count [14, 21]
-0.9%: nuclear beta-catenin stimulation ([4]; stimulation, at 2 µM)
1.3: normalised cell number [13, 19]
1.44 and 0.654 and 2.02: fold change ([14]; measured here: relative caspase fold change +Dox/-Dox)
